Source: PubChem BioAssay (NCI)
Compounds without any hit were thinned out: in the full panel of roughly 79,000, 15% have a hit. A number with no mark means an inactive call. The source made the active and inactive calls. No stated cut-off is given here; in the data, active means growth inhibition above about 70%; inactive means the rest.

How the values were obtained:
[1] = NCI Yeast Anticancer Drug Screen. Data for the rad52 strain (AID 147);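 further: 0% = growth of vehicle-treated control cultures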; conditions: S. cerevisiae rad52 mutant growth inhibition, stronger effect = higher value
Summary of the method: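 Yeast strain carrying a DNA damage repair alteration was exposed to test compounds. Growth inhibition was measured relative to vehicle-treated controls.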

[2] = NCI Yeast Anticancer Drug Screen. Data for the wt1 strain (AID 149);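 further: 0% = growth of vehicle-treated wt1 cultures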; conditions: S. cerevisiae wt1 strain (SPY 50644) growth inhibition, stronger effect = higher value
Summary of the method: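 Vehicle-normalised growth inhibition; strain wt1; compound exposure.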

[3] = NCI Yeast Anticancer Drug Screen. Data for the rad50EPP+ strain (AID 151);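 further: 0% = growth of vehicle-treated control cultures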; conditions: S. cerevisiae rad50 mutant strain, stronger effect = higher value
Summary of the method: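 Yeast strain carrying rad50 alteration (rad50EPP+) exposed to compounds; growth inhibition measured relative to vehicle-treated controls.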

[4] = NCI Yeast Anticancer Drug Screen. Data for the rad50 strain (AID 155);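 further: 0% = growth of vehicle-only cultures of the same strain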; conditions: S. cerevisiae rad50 strain growth inhibition, stronger effect = higher value
Summary of the method: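 A DNA repair-deficient yeast mutant serves as the test organism; compound-induced growth inhibition is calculated against vehicle-treated cells.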

[5] = NCI Yeast Anticancer Drug Screen. Data for the mec2-1 strain (AID 157); conditions: S. cerevisiae mec2-1 strain, stronger effect = higher value
Summary of the method: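 mec2-1 yeast strain, carrying an alteration in DNA damage repair or cell cycle control, was exposed to compounds; growth inhibition was measured relative to vehicle-treated controls.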

[6] = NCI Yeast Anticancer Drug Screen. Data for the rad14 strain (AID 159);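 further: 0% = growth of vehicle-treated control cultures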; conditions: S. cerevisiae rad14 strain growth inhibition, stronger effect = higher value
Summary of the method: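 Vehicle-treated cultures served as the baseline for growth inhibition of a DNA repair-mutant yeast strain exposed to each compound.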

[7] = NCI Yeast Anticancer Drug Screen. Data for the sgs1 mgt1 strain (AID 161);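 further: 0% = growth of cultures given vehicle only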; conditions: S. cerevisiae sgs1 mgt1 strain, stronger effect = higher value
Summary of the method: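 Percent growth inhibition was derived by comparing compound-exposed mutant yeast with vehicle-exposed cultures. The strain carries alterations in DNA damage repair.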

[8] = NCI Yeast Anticancer Drug Screen. Data for the CLN2oe strain (AID 163);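 further: 0% = growth of vehicle-only control cultures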; conditions: S. cerevisiae CLN2oe strain, stronger effect = higher value
Summary of the method: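 Yeast cells carrying a defined cell-cycle control alteration were exposed to test compounds. Growth inhibition was scored against vehicle-treated control cultures.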

[9] = NCI Yeast Anticancer Drug Screen. Data for the cln2 rad14 strain (AID 165);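 further: 0% = growth equal to vehicle treated cultures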; conditions: S. cerevisiae cln2 rad14 strain, stronger effect = higher value
Summary of the method: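 Yeast carrying cln2 and rad14 alterations (cell cycle control and DNA damage repair) were exposed to compounds. Growth inhibition was measured against vehicle-treated controls.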

[10] = NCI Yeast Anticancer Drug Screen. Data for the bub3 strain (AID 167); conditions: S. cerevisiae bub3 mutant strain, stronger effect = higher value
Summary of the method: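 Inhibition values come from growth of compound-treated mutant yeast normalised to vehicle-treated controls.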

[11] = NCI Yeast Anticancer Drug Screen. Data for the wt2 strain (AID 169);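 further: 0% = growth of vehicle-treated yeast cultures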; conditions: S. cerevisiae wt2 strain growth inhibition, stronger effect = higher value
Summary of the method: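 Yeast cells were exposed to test compounds, and growth inhibition was measured relative to vehicle-treated controls.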

[12] = NCI Yeast Anticancer Drug Screen. Data for the mlh1 strain (AID 171);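 further: 0% = growth of vehicle-treated control cultures of the same strain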; conditions: S. cerevisiae mlh1 strain growth inhibition, stronger effect = higher value
Summary of the method: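 Yeast carrying a defined genetic alteration in DNA damage repair or cell cycle control were exposed to test compounds. Growth inhibition was measured relative to vehicle-treated controls.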

[13] = NCI Yeast Anticancer Drug Screen. Data for the sgs1 strain (AID 173);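 further: 0% = growth of vehicle-only control cultures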; conditions: S. cerevisiae sgs1 mutant, stronger effect = higher value
Summary of the method: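 Yeast mutant strains carrying defined defects in DNA damage repair or cell cycle control were exposed to test compounds. Growth inhibition was scored against vehicle-treated controls.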

[14] = NCI Yeast Anticancer Drug Screen. Data for the mlh1 rad18 strain (AID 175); conditions: S. cerevisiae mlh1 rad18 strain growth inhibition, stronger effect = higher value
Summary of the method: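 Growth inhibition of the yeast strain was measured after compound exposure and expressed relative to vehicle-treated controls. The strain carries defined defects in DNA damage repair.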

[15] = NCI Yeast Anticancer Drug Screen. Data for the rad18 strain (AID 177); conditions: S. cerevisiae rad18 mutant growth inhibition, stronger effect = higher value
Summary of the method: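 Yeast carrying a defined DNA damage repair alteration were exposed to compounds. Growth inhibition was expressed relative to vehicle-treated controls.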

[16] = at 5.0 µM (retest, dose inferred, filed as 0.5)
[17] = at 50.0 µM (retest, dose inferred, filed as 5.0)

O=P(Oc1ccc(Cl)cc1)(Oc1ccc(Cl)cc1)N1CC1
growth inhibition ([1]; at 1.2 µM): -1% | growth inhibition ([1]; at 3.7 µM): 1% | growth inhibition ([1]; at 11.0 µM): 0% | growth inhibition ([1]; at 33.0 µM): 8% | growth inhibition ([1]; at 100.0 µM): 53% | growth inhibition ([2]; at 1.2 µM): -2% | growth inhibition ([2]; at 3.7 µM): -6% | growth inhibition ([2]; at 11.0 µM): -4% | growth inhibition ([2]; at 33.0 µM): -2% | growth inhibition ([2]; at 100.0 µM): 2% | growth inhibition ([3]; at 1.2 µM): -3% | growth inhibition ([3]; at 3.7 µM): -1% | growth inhibition ([3]; at 11.0 µM): 4% | growth inhibition ([3]; at 33.0 µM): 6% | growth inhibition ([3]; at 100.0 µM): -4% | growth inhibition ([4]; at 1.2 µM): 2% | growth inhibition ([4]; at 3.7 µM): 1% | growth inhibition [4, 16]: -9% | growth inhibition ([4]; at 11.0 µM): 2% | growth inhibition ([4]; at 33.0 µM): 8% | growth inhibition [4, 17]: 43% | growth inhibition ([4]; at 50.0 µM): 4.75% | growth inhibition ([4]; at 100.0 µM): 79% (active) | growth inhibition ([5]; at 1.2 µM): -3% | growth inhibition ([5]; at 3.7 µM): -1% | growth inhibition [5, 16]: 4% | growth inhibition ([5]; at 11.0 µM): -2% | growth inhibition ([5]; at 33.0 µM): -1% | growth inhibition [5, 17]: 6% | growth inhibition ([5]; at 50.0 µM): 14.3% | growth inhibition ([5]; at 100.0 µM): 28% | growth inhibition ([6]; at 1.2 µM): 0% | growth inhibition ([6]; at 3.7 µM): 1% | growth inhibition ([6]; at 11.0 µM): 5% | growth inhibition ([6]; at 33.0 µM): 19% | growth inhibition ([6]; at 100.0 µM): 90% (active) | growth inhibition [7, 16]: -10% | growth inhibition [7, 17]: 35% | growth inhibition ([7]; at 50.0 µM): 18.9% | growth inhibition ([8]; at 1.2 µM): -4% | growth inhibition ([8]; at 3.7 µM): -5% | growth inhibition ([8]; at 11.0 µM): 6% | growth inhibition ([8]; at 33.0 µM): 14% | growth inhibition ([8]; at 100.0 µM): 48% | growth inhibition [9, 16]: -17% | growth inhibition [9, 17]: 48% | growth inhibition ([9]; at 50.0 µM): 9.3% | growth inhibition ([10]; at 1.2 µM): -4% | growth inhibition ([10]; at 3.7 µM): -2% | growth inhibition [10, 16]: -23% | growth inhibition ([10]; at 11.0 µM): -5% | growth inhibition ([10]; at 33.0 µM): 2% | growth inhibition [10, 17]: 27% | growth inhibition ([10]; at 50.0 µM): 34.4% | growth inhibition ([10]; at 100.0 µM): 32% | growth inhibition ([11]; at 1.2 µM): -11% | growth inhibition ([11]; at 3.7 µM): -13% | growth inhibition ([11]; at 11.0 µM): -14% | growth inhibition ([11]; at 33.0 µM): -8% | growth inhibition ([11]; at 100.0 µM): 46% | growth inhibition ([12]; at 1.2 µM): -3% | growth inhibition ([12]; at 3.7 µM): -3% | growth inhibition ([12]; at 11.0 µM): -4% | growth inhibition ([12]; at 33.0 µM): 2% | growth inhibition ([12]; at 100.0 µM): 59% | growth inhibition ([13]; at 1.2 µM): -1% | growth inhibition ([13]; at 3.7 µM): -23% | growth inhibition ([13]; at 11.0 µM): 2% | growth inhibition ([13]; at 33.0 µM): 13% | growth inhibition ([13]; at 100.0 µM): 92% (active) | growth inhibition [14, 16]: -8% | growth inhibition [14, 17]: 83% (active) | growth inhibition ([14]; at 50.0 µM): 32.1% | growth inhibition ([15]; at 1.2 µM): -5% | growth inhibition ([15]; at 3.7 µM): -1% | growth inhibition ([15]; at 11.0 µM): 0% | growth inhibition ([15]; at 33.0 µM): 3% | growth inhibition ([15]; at 100.0 µM): 47%
